In the library only some 1.1% were active in any assay of this set; here they are far more common.
HTR5A inv ctr = HTR5A inverse agonists in luminescence cell assay, primary screen, counter-screen for OPRM1-OPRD1 heterodimer inverse agonist project, full-deck HTS. HTR5A cell line, inverse agonism. AID 504634, 2011. 340,000 tested, 0.083% active. inhibition, % at 9.3 µM; in the data active = inhibition mostly above about 23%, no sharp cut-off; inactive = mostly below about 18%;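 note: 0% = cells with DMSO and 100% = no-cell wells with DMSO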
OPRM1-OPRD1 ag = agonists of OPRM1-OPRD1 heterodimerization, primary screen, cell-based, luminescence. Mu-type opioid receptor (Homo sapiens) + Delta-type opioid receptor (Homo sapiens), …. cells. activation, % at 9.3 µM. 340,000 tested, 0.3% active. AID 504326, 2011;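 note: 0% = vehicle-treated cells and 100% = reference agonist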
Target sequence (P35372 whole entry, looked up): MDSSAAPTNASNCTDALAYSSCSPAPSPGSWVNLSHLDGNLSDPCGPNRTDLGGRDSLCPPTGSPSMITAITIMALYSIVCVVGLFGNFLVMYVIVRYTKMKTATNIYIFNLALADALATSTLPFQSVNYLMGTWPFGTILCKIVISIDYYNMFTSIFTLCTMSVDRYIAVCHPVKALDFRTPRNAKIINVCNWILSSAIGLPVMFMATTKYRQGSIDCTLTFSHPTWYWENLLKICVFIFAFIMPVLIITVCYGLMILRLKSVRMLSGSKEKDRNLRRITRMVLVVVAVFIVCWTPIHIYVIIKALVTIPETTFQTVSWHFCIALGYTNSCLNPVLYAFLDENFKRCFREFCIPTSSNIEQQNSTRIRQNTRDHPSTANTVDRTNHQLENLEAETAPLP
Target sequence (P41143 whole entry, looked up): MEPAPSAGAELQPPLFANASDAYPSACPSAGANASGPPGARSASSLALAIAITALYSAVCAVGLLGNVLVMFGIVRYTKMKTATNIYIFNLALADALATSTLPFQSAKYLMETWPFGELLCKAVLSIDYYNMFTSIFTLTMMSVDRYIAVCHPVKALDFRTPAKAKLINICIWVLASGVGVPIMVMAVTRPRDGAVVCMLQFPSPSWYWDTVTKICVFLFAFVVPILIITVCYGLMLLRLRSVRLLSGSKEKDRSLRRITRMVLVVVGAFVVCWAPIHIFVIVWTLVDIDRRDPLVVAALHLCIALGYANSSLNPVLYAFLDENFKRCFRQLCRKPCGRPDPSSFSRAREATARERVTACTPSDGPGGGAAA
OPRM1-OPRD1 inv = inverse agonists of MOR-DOR heterodimerization, primary screen, cell-based, luminescence; cell-based MOR-DOR heterodimer luminescence, inverse agonism; inhibition, % at 9.3 µM; 340,000 tested, 0.21% active; AID 504357, 2011; in the data active = inhibition above about 22%, passing the limit was not always enough;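 note: 0% = cells with DMSO and 100% = wells without cells with DMSO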
HTR5A ag ctr = HTR5A agonists in luminescence cell assay, primary screen, counter-screen for OPRM1-OPRD1 heterodimer agonist project, full-deck HTS; 5-hydroxytryptamine receptor 5A (Homo sapiens), P47898; cell-based; activation, % at 9.3 µM; 340,000 tested, 0.61% active; in the data active = activation mostly above about 9.5%, no sharp cut-off; inactive = mostly below about 7.6%;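 note: 0% = cells with vehicle only and 100% = reference agonist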
MOR-DOR ag conf = agonists of MOR-DOR heterodimerization, confirmation, cell-based, luminescence. shares compounds with OPRM1-OPRD1 ag. cells, luminescence complementation. activation, % at 9.3 µM. 830 tested, 45% active;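 note: 0% = vehicle-treated cells and 100% = reference agonist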
HTR5A ag ctr2 = HTR5A agonists in cells, counter-screen for OPRM1-OPRD1 heterodimer agonist project, cell-based, luminescence | shares compounds with OPRM1-OPRD1 ag | HTR5A agonist counterscreen | activation, % at 9.3 µM | 830 tested, 8% active | AID 504905, 2011; in the data active = activation above about 17%;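 note: 0% = vehicle-treated cells and 100% = reference agonist response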
* = called active by the depositor; i = inactive; nt = not tested or not shown. Cut-off read from the data, not from the text of the source, unless noted: active = activation above about 18%; inactive = the rest.

SMILES | HTR5A inv ctr | OPRM1-OPRD1 ag | OPRM1-OPRD1 inv | HTR5A ag ctr | MOR-DOR ag conf | HTR5A ag ctr2
O=C(CNC(=O)c1ccco1)N/N=C/c1ccc(C(=O)O)cc1 | -8 | 1 | -5 | 0 | nt | nt
O=C(CC1CCCC1)NNC(=O)c1ccc(Br)cc1 | 14 | -2 | 8 | 6 | nt | nt
CN(C)C(CNC(=S)Nc1ccc(Cl)cc1)c1cccnc1 (configuration not stated) | 3 | 264* | i | 0 | -1 | -1
COCCN1Cc2cccc(C(=O)NCc3ccccc3OC)c2C1=O | -20 | -1 | 8 | 6 | nt | nt
Nc1nc(CCl)nc(Nc2ccc3ccccc3c2)n1 | -35 | 80* | -396 | 13 | 10 | 13
CN(C)C(CNC(=O)c1oc2ccccc2c1CSc1ncn[nH]1)c1ccco1 (configuration not stated) | -2 | 21* | -111 | 1 | 30* | 3
Cc1cc(/C=C2\SC(=Nc3ccccc3)NC2=O)c(C)n1-c1ccc(S(N)(=O)=O)cc1 | -18 | 120* | i | 6 | 140* | -2
CCOC(=O)C1(CCOc2ccccc2)CCN(Cc2cc(OC)ccc2OC)CC1 | -10 | 53* | -260 | 3 | 1 | 17*
COCCOC(=O)c1c(C)n(C)c2ccc(OC(=O)N3CCOCC3)cc12 | -17 | 0 | 2 | 1 | nt | nt
O=P(OCC1CCCO1)(OCC1CCCO1)OCC1CCCO1 (configuration not stated) | 2 | -3 | 15 | 0 | nt | nt
CN(C)CCCN(C(=O)c1ccc(S(=O)(=O)N2CCc3ccccc3C2)cc1)c1nc2c(F)cccc2s1 | 11 | 107* | -351 | -4 | -1 | -2
O=C(c1ccc(-c2ccccc2Cl)o1)N1CCN(S(=O)(=O)c2cccs2)CC1 | -8 | -2 | 12 | 3 | nt | nt
COc1cccc(CNCCc2c[nH]c3ccccc23)c1OCc1ccccc1 | -45 | 18* | -99 | 10 | 27* | 8
COc1ccc(C(CNC(=O)c2cccc(S(=O)(=O)NCc3ccccc3)c2)N(C)C)cc1 (configuration not stated) | 12 | 20* | -104 | -2 | 15 | 0
Cc1ccc(SCC(=O)Nc2ccc(-c3nc4ccccc4[nH]3)cc2)cc1 | -27 | 34* | -206 | 10 | 29* | 9
O=S(=O)(NCCC1CC1(Cl)Cl)c1ccccc1 (configuration not stated) | -2 | 0 | 0 | 0 | nt | nt
Cc1ccc2nc(N(CCCN(C)C)C(=O)c3ccc(S(=O)(=O)N4CCc5ccccc5C4)cc3)sc2c1 | -19 | 130* | i | 5 | 44* | 4
O=C(NCC(c1ccco1)N1CCCCC1)c1cccc(S(=O)(=O)Nc2ccc(F)cc2)c1 (configuration not stated) | -29 | 0 | -1 | 2 | nt | nt
COc1ccc(C2Nc3ccccc3C(=O)N2c2ccc(F)cc2)cc1CSc1ccccn1 (configuration not stated) | 10 | 38* | -226 | -4 | 46* | 3
COc1ccc(C2CC(c3ccc(OC)cc3)n3nc(NC(=O)c4cccs4)nc3N2)cc1 (configuration not stated) | -18 | 26* | -134 | 1 | 48* | 2
O=C(Nc1ccccn1)c1cc(-c2cccnc2)nc2ccc(Br)cc12 | -8 | 33* | -158 | 3 | 20* | 10
CN(C)C(CNC(C(=O)Nc1ccc([N+](=O)[O-])cc1Br)c1ccccc1)c1ccccc1 (configuration not stated) | 35 | 66* | -318 | 10 | 79* | 4
Cc1cccc(C(=O)NNC(=O)c2cc3cc4ccccc4nc3s2)c1 | -5 | 22* | -94 | 2 | 5 | 16
COc1ccc(-c2nnc(NC(=O)CS(=O)(=O)c3ccc(F)cc3)o2)c(OC)c1 | 9 | -3 | 14 | -1 | nt | nt
Cc1ccc(C)c(-n2cc(CNCCc3cnccn3)c(-c3ccccc3)n2)c1 | -25 | 54* | -275 | 8 | 79* | -1
SMILES | HTR5A inv ctr | OPRM1-OPRD1 ag | OPRM1-OPRD1 inv | HTR5A ag ctr | MOR-DOR ag conf | HTR5A ag ctr2
Cc1ccccc1/C=N/Nc1ccnc2cc(Cl)ccc12 | -14 | 21* | -129 | 5 | 22* | 9
COc1ccc(-n2nc(C(=O)NCC(=O)NCCCN3CC(C)CC(C)C3)c3ccccc3c2=O)cc1 (configuration not stated) | -1 | 1 | -12 | 0 | nt | nt
CCOC(=O)C1(CCOC)CCN(Cc2ccccc2-c2ccco2)CC1 | -7 | 130* | i | 3 | 33* | 7
O=C(OCc1ccccc1)/C(=C/c1cccc(Br)c1)NC(=O)c1ccco1 | 2 | 21* | -115 | 2 | -2 | -3
Cc1cc(/C=C2/C(=O)NN(c3ccccc3)C2=O)c(C)n1-c1cccc(O)c1 | -1 | 20* | -143 | 1 | -1 | -3
Cc1ccc(-c2nnn(CC(=O)Nc3ccc(S(=O)(=O)N4CCC(C)CC4)cc3)n2)cc1 | -65 | 47* | -230 | 15* | 26* | 8
CC1CCC(C(C)C)C(OC(=O)COC(=O)c2cc(O)ccc2N)C1 (configuration not stated) | -44 | 24* | -134 | 7 | 0 | -10
NS(=O)(=O)c1ccc(CNC(=O)c2ccccc2SCC(=O)N2CCCC2)cc1 | 14 | -4 | 19 | -1 | nt | nt
CSc1ccccc1C(=O)NCC(c1ccco1)N(C)C (configuration not stated) | -24 | -1 | 5 | 8 | nt | nt
O=C(COc1cccc([N+](=O)[O-])c1)NN1C(=O)c2ccccc2C1=O | 10 | -2 | 8 | 4 | nt | nt
O=C(COC(=O)c1ccc(O)cc1)c1ccc(S(=O)(=O)N2CCCCC2)cc1 | 7 | -1 | 3 | -3 | nt | nt
N#CNC(=Nc1ccccc1)SCc1ccc(C(=O)O)cc1 | -6 | -1 | 6 | 2 | nt | nt
CSC(=Nc1ccccc1)N=C(SCc1ccccc1)N(C)C | -41 | 76* | -333 | 11 | 38* | 0

Screening results as filed in PubChem BioAssay.
